Test results published in PubChem BioAssay AID1159580 (chemical genetic matrix, 2015).
The whole screen tested about 5,500 compounds, of which about 2,000 (36%) were called active. Another 18% or so got no clear call; they are omitted. No stated cut-off is given here; in the data, active means normalized growth mostly below about 0.91 (no sharp cut-off); inconclusive means no clear call, values can overlap the other calls; inactive means mostly above about 0.92. The list shows a part of the results.

Assay: chemical genetic growth profiling, strain panel (AID 1159580);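 further: tested at 20 µM; growth read once vehicle control cultures reached saturation at 30 °C; 1 = growth at the plate median or of vehicle wells; lower values mean less growth of the strain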
Conditions: growth OD

Measured: normalized growth

CC1=CCc2c(cc3oc(C)cc(=O)c3c2O)OC1
inactive: S. cerevisiae deletion strains, locus YJR075W, strain HOC1, active compounds read low 0.926 | S. cerevisiae deletion strains, locus YKL009W, strain mrt4, active compounds read low 0.912 | S. cerevisiae deletion strains, locus YKL068W, active compounds read low 0.974 | S. cerevisiae deletion strains, locus YKL160W, strain elf1, active compounds read low 0.978 | S. cerevisiae deletion strains, locus YKR026C, strain gcn3, active compounds read low 0.951 | S. cerevisiae deletion strains, locus YKR091W, strain srl3, active compounds read low 0.977 | S. cerevisiae deletion strains, locus YLL001W, strain dnm1, active compounds read low 0.968 | S. cerevisiae deletion strains, locus YLL026W, active compounds read low 0.97 | S. cerevisiae deletion strains, locus YLL041C, strain sdh2, active compounds read low 0.972 | S. cerevisiae deletion strains, locus YLR027C, strain aat2, active compounds read low 0.984 | S. cerevisiae deletion strains, locus YLR039C, strain RIC1, active compounds read low 0.766 | S. cerevisiae deletion strains, locus YLR058C, strain SHM2, active compounds read low 0.923 | S. cerevisiae deletion strains, locus YLR102C, strain apc9, active compounds read low 0.97 | S. cerevisiae deletion strains, locus YLR113W, strain HOG1, active compounds read low 0.931 | S. cerevisiae deletion strains, locus YLR221C, strain rsa3, active compounds read low 0.944 | S. cerevisiae deletion strains, locus YLR258W, strain gsy2, active compounds read low 0.95 | S. cerevisiae deletion strains, locus YLR262C, strain YPT6 (second series), active compounds read low 0.883 | S. cerevisiae deletion strains, locus YLR262C, strain YPT6, active compounds read low 0.772 | S. cerevisiae deletion strains, locus YLR320W, strain mms22, active compounds read low 0.932 | S. cerevisiae deletion strains, locus YLR330W, strain CHS5, active compounds read low 0.944 | S. cerevisiae deletion strains, locus YLR342W, strain FKS1, active compounds read low 1 | S. cerevisiae deletion strains, locus YLR357W, strain rsc2, active compounds read low 1.01 | S. cerevisiae deletion strains, locus YLR370C, strain arc18, active compounds read low 0.998 | S. cerevisiae deletion strains, locus YLR371W, strain rom2, active compounds read low 0.916 | S. cerevisiae deletion strains, locus YLR384C, strain iki3, active compounds read low 0.988 | S. cerevisiae deletion strains, locus YML016C, strain PPZ1, active compounds read low 0.953 | S. cerevisiae deletion strains, locus YML032C, strain rad52, active compounds read low 0.917 | S. cerevisiae deletion strains, locus YML120C, strain ndi1, active compounds read low 0.957 | S. cerevisiae deletion strains, locus YML124C, strain tub3, active compounds read low 0.966 | S. cerevisiae deletion strains, locus YMR058W, strain fet3, active compounds read low 0.936 | S. cerevisiae deletion strains, locus YMR078C, strain ctf18, active compounds read low 0.956 | S. cerevisiae deletion strains, locus YMR125W, strain sto1, active compounds read low 0.975 | S. cerevisiae deletion strains, locus YMR129W, active compounds read low 0.967 | S. cerevisiae deletion strains, locus YMR205C, strain PFK2, active compounds read low 0.971 | S. cerevisiae deletion strains, locus YMR231W, strain pep5, active compounds read low 0.998 | S. cerevisiae deletion strains, locus YMR307W, strain GAS1, active compounds read low 0.733 | S. cerevisiae deletion strains, locus YNL071W, strain lat1, active compounds read low 0.979 | S. cerevisiae deletion strains, locus YNL128W, strain TEP1, active compounds read low 0.881 | S. cerevisiae deletion strains, locus YNL183C, strain NPR1, active compounds read low 0.92 | S. cerevisiae deletion strains, locus YNL209W, strain ssb2, active compounds read low 1.01 | S. cerevisiae deletion strains, locus YNL248C, strain rpa49, active compounds read low 0.971 | S. cerevisiae deletion strains, locus YNL250W, strain rad50, active compounds read low 0.971 | S. cerevisiae deletion strains, locus YNL271C, strain bni1, active compounds read low 0.959 | S. cerevisiae deletion strains, locus YNL298W, strain CLA4, active compounds read low 0.925 | S. cerevisiae deletion strains, locus YNL322C, strain KRE1 (second series), active compounds read low 0.984 | S. cerevisiae deletion strains, locus YNL322C, strain KRE1, active compounds read low 0.94 | S. cerevisiae deletion strains, locus YNR049C, strain mso1, active compounds read low 0.981 | S. cerevisiae deletion strains, locus YNR052C, strain pop2, active compounds read low 0.973 | S. cerevisiae deletion strains, locus YOL006C, strain TOP1, active compounds read low 0.554 | S. cerevisiae deletion strains, locus YOL012C, strain htz1 1.55 | S. cerevisiae deletion strains, locus YOR001W, strain rrp6, active compounds read low 0.969 | S. cerevisiae deletion strains, locus YOR061W, strain CKA2, active compounds read low 0.972 | S. cerevisiae deletion strains, locus YOR069W, strain VPS5, active compounds read low 0.973 | S. cerevisiae deletion strains, locus YOR070C, strain gyp1, active compounds read low 0.965 | S. cerevisiae deletion strains, locus YOR080W, strain dia2, active compounds read low 0.986 | S. cerevisiae deletion strains, locus YOR083W, strain WHI5, active compounds read low 0.951 | S. cerevisiae deletion strains, locus YOR106W, strain vam3, active compounds read low 0.945 | S. cerevisiae deletion strains, locus YOR136W, strain idh2, active compounds read low 0.963 | S. cerevisiae deletion strains, locus YOR144C, strain elg1, active compounds read low 0.979 | S. cerevisiae deletion strains, locus YOR231W, strain MKK1, active compounds read low 0.958 | S. cerevisiae deletion strains, locus YOR265W, strain rbl2, active compounds read low 0.983 | S. cerevisiae deletion strains, locus YOR290C, strain snf2, active compounds read low 0.979 | S. cerevisiae deletion strains, locus YOR316C, strain cot1, active compounds read low 0.974 | S. cerevisiae deletion strains, locus YPL051W, strain arl3, active compounds read low 0.976 | S. cerevisiae deletion strains, locus YPL078C, strain atp4, active compounds read low 0.926 | S. cerevisiae deletion strains, locus YPL106C, strain sse1, active compounds read low 0.952 | S. cerevisiae deletion strains, locus YPL240C, strain hsp82, active compounds read low 0.97 | S. cerevisiae deletion strains, locus YPL241C, strain CIN2, active compounds read low 0.973 | S. cerevisiae deletion strains, locus YPL256C, strain CLN2, active compounds read low 0.99 | S. cerevisiae deletion strains, locus YPR119W, strain clb2, active compounds read low 0.956 | S. cerevisiae deletion strains, locus YPR141C, strain kar3, active compounds read low 0.972 | S. cerevisiae deletion strains, locus YPR163C, strain tif3, active compounds read low 0.921 | S. cerevisiae deletion strains, locus YPR167C, strain met16, active compounds read low 0.963
active: S. cerevisiae deletion strains, locus YKL085W, strain MDH1 (second series), active compounds read low 0.903 | S. cerevisiae deletion strains, locus YKL085W, strain MDH1, active compounds read low 0.903 | S. cerevisiae deletion strains, locus YKL190W, strain CNB1, active compounds read low 0.902 | S. cerevisiae deletion strains, locus YKR001C, strain vps1, active compounds read low 0.759 | S. cerevisiae deletion strains, locus YLR268W, strain sec22, active compounds read low 0.869 | S. cerevisiae deletion strains, locus YLR342W, strain FKS1 (second series), active compounds read low 0.792 | S. cerevisiae deletion strains, locus YLR418C, strain cdc73, active compounds read low 0.639 | S. cerevisiae deletion strains, locus YMR223W, strain ubp8, active compounds read low 0.902 | S. cerevisiae deletion strains, locus YMR263W, strain SAP30, active compounds read low 0.865 | S. cerevisiae deletion strains, locus YNL067W, strain RPL9B, active compounds read low 0.844 | S. cerevisiae deletion strains, locus YNL153C, strain GIM3, active compounds read low 0.858 | S. cerevisiae deletion strains, locus YNL233W, strain BNI4, active compounds read low 0.807 | S. cerevisiae deletion strains, locus YNL307C, strain MCK1, active compounds read low 0.651 | S. cerevisiae deletion strains, locus YOL147C, strain pex11, active compounds read low 0.922 | S. cerevisiae deletion strains, locus YOR184W, strain ser1, active compounds read low 0.782 | S. cerevisiae deletion strains, locus YOR270C, strain vph1, active compounds read low 0.683 | S. cerevisiae deletion strains, locus YPL055C, strain LGE1, active compounds read low 0.716 | S. cerevisiae deletion strains, strain wtn01, active compounds read low 0.843 | S. cerevisiae strains, strain wild type, active compounds read low 0.878
